Experimental findings from PubChem BioAssay (NCI) are described below.

Some test systems named below: SK-MEL-2 melanoma; EKVX NSCLC; SN12C renal; UO-31 renal; TK-10 renal; ACHN renal; A498 renal; CCRF-CEM leukemia; MOLT-4 leukemia; SR leukemia.
Holding throughout (assay): NCI-60 one-dose screen, 48 h (100 = growth as untreated, 0 = no growth, -100 = all killed)
Common to all, as to conditions: 10 µM unless noted

Compounds without any hit were thinned out: in the full panel of roughly 83,000, 20% have a hit.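 Cell lines were cultured in 96-well plates, exposed to a single compound concentration, and assessed for percent growth 48 hours later.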 Values without a mark were called inactive. The source made the active and inactive calls. Rule for the calls: active = growth percent below 10; inactive = the rest.

Regarding `COc1cc(C(=O)Nc2cc(O)c(C/C=C(\C)CCC=C(C)C)c(O)c2)cc2c1O[C@]1(C)CC[C@@H](O)C(C)(C)[C@H]1C2`, the growth in the experiment on SK-MEL-2 melanoma is 5.69% (active); in the experiment with EKVX NSCLC, 31.7%; in the experiment with SN12C renal, 26.5%; in the experiment with UO-31 renal, -31.9% (active); in the experiment on TK-10 renal it was 40.9%; in the experiment with ACHN renal it was 18.5%. The growth is -25.7% (active) in the experiment on A498 renal, 7.08% (active) with CCRF-CEM leukemia, -2.24% (active) with MOLT-4 leukemia and 1.41% (active) with SR leukemia.

Regarding `C=C(C)[C@@H]1CC[C@]2(C(=O)O)CC[C@]3(C)[C@H](CC[C@@H]4[C@@]5(C)C[C@@H](CC#Cc6ccccc6C)C(=O)C(C)(C)[C@@H]5CC[C@]43C)[C@@H]12`, the growth is 41.1% with SK-MEL-2 melanoma; 28.1% in the experiment with EKVX NSCLC; 37.8% in the experiment with SN12C renal; 29.4% in the experiment on UO-31 renal; 27.3% in the experiment with TK-10 renal; 29.4% with ACHN renal. The growth is 10.7% with A498 renal, 31.1% in the experiment on CCRF-CEM leukemia, 13.3% in the experiment on MOLT-4 leukemia and 23% with SR leukemia.

Regarding `CCCCCCCCCCCCCC1=NCC[N+]1(CCO)Cc1ccccc1` (stereo not given), the growth is -61.7% (active) in the experiment on SK-MEL-2 melanoma; -79.5% (active) with EKVX NSCLC; -84.3% (active) in the experiment with SN12C renal; -86.1% (active) with UO-31 renal; -85.4% (active) in the experiment with TK-10 renal; -98% (active) in the experiment with ACHN renal. The growth is 54.2% in the experiment with A498 renal, -49.5% (active) with CCRF-CEM leukemia, -58.1% (active) in the experiment on MOLT-4 leukemia and -50.7% (active) with SR leukemia.

`COc1ccc(OCC(=O)OC(C)C)cc1`: the growth in the experiment on SK-MEL-2 melanoma is 109%; in the experiment with EKVX NSCLC it was 99%; in the experiment on SN12C renal it was 96.8%; with UO-31 renal it was 89.6%; in the experiment with TK-10 renal, 92.9%; in the experiment on ACHN renal, 108%. For the same compound, the growth was 92% with A498 renal, 112% in the experiment on CCRF-CEM leukemia, 91.1% in the experiment with MOLT-4 leukemia and 91.9% in the experiment on SR leukemia.

`O=c1nc(-c2ccccc2)c2cc(-c3ccc(N4CCCC4)nc3)ccc2[nH]1`: the growth in the experiment on SK-MEL-2 melanoma was 37.5%; in the experiment with EKVX NSCLC, 71.1%; in the experiment on SN12C renal it was 83.9%; in the experiment on UO-31 renal, 63.6%; with TK-10 renal, 88.5%; in the experiment with ACHN renal, 82.6%. Moreover, the growth was 46.6% in the experiment with A498 renal, 54.5% in the experiment with CCRF-CEM leukemia, 44% in the experiment on MOLT-4 leukemia and 18.2% in the experiment on SR leukemia.

`CCCCc1ccc(N=Nc2ccc(OCC[N+](C)(C)C)cc2)cc1`: the growth is 93.6% in the experiment on SK-MEL-2 melanoma; 85.1% in the experiment on EKVX NSCLC; 31% in the experiment with SN12C renal; 88.1% in the experiment on UO-31 renal; 31.3% with TK-10 renal; 67% with ACHN renal. In addition, the growth in the experiment with A498 renal was 67.5%; in the experiment with CCRF-CEM leukemia, 62.4%; with MOLT-4 leukemia it was 57.2%; in the experiment with SR leukemia, 76%.

Turning to `c1ccc(-c2n(Cc3ccc4ccccc4n3)cc[n+]2Cc2ccc3ccccc3c2)cc1`, the growth with SK-MEL-2 melanoma is -27% (active); in the experiment with EKVX NSCLC, 38.4%; in the experiment with SN12C renal, 4.45% (active); with UO-31 renal, 54.6%; in the experiment on TK-10 renal, -0.737% (active); in the experiment on ACHN renal, 63.8%. In addition, the growth in the experiment on A498 renal is -2.66% (active); in the experiment on CCRF-CEM leukemia, 4.04% (active); in the experiment on MOLT-4 leukemia, 2.42% (active); in the experiment with SR leukemia it was -27.4% (active).

Consider `CNC(=O)c1cc(Oc2ccc3c(c2)sc2nc(-c4ccc(NC(C)=O)cc4)cn23)ccn1`, for which the growth was 45.2% with SK-MEL-2 melanoma; 54.7% in the experiment with EKVX NSCLC; 52% in the experiment on SN12C renal; 43.9% in the experiment with UO-31 renal; 61.4% in the experiment on TK-10 renal; 52% in the experiment on ACHN renal. Further, the growth in the experiment on A498 renal was -6.27% (active); in the experiment on CCRF-CEM leukemia, 78.8%; in the experiment with MOLT-4 leukemia it was 72.7%; in the experiment on SR leukemia, 25.7%.

Regarding `COc1cc(F)c(-c2nc3c(C)cccc3n2Cc2c(F)cccc2F)c(F)c1`, the growth in the experiment on SK-MEL-2 melanoma is 93.6%; with EKVX NSCLC, 87.9%; in the experiment on SN12C renal, 92.1%; in the experiment with UO-31 renal, 72.2%; with TK-10 renal, 90.5%; with ACHN renal, 101%. For the same compound, the growth is 87% with A498 renal, 98.6% with CCRF-CEM leukemia, 60.6% in the experiment with MOLT-4 leukemia and 88.3% in the experiment on SR leukemia.

As for `O=C(O)CCNC1CCCCC1`, the growth with SK-MEL-2 melanoma was -21.2% (active); with EKVX NSCLC, 115%; with SN12C renal, 88.3%; in the experiment on UO-31 renal, 83.4%; in the experiment with TK-10 renal it was 118%; with ACHN renal it was 103%. Also, the growth in the experiment on A498 renal is 94.6%; in the experiment on CCRF-CEM leukemia, 102%; in the experiment on MOLT-4 leukemia it was 103%; in the experiment with SR leukemia, 105%.

Turning to `NS(=O)(=O)c1ccc(-n2nc(-c3ccccc3)ccc2=O)cc1`, the growth is 101% in the experiment on SK-MEL-2 melanoma; 118% in the experiment on EKVX NSCLC; 97.7% in the experiment on SN12C renal; 91.9% in the experiment on UO-31 renal; 132% in the experiment on TK-10 renal; 108% in the experiment with ACHN renal. Moreover, the growth with A498 renal was 102%; with CCRF-CEM leukemia, 95.6%; in the experiment with MOLT-4 leukemia it was 96.4%; in the experiment on SR leukemia, 83.9%.

As to `C[C@H]1[C@H](C)CC[C@]2(C(=O)OCCCC[P+](c3ccccc3)(c3ccccc3)c3ccccc3)CC[C@]3(C)C(=CC[C@@H]4[C@@]5(C)CC[C@H](OC(=O)C(Cl)Cl)C(C)(C)[C@@H]5CC[C@]43C)[C@H]12`, the growth with SK-MEL-2 melanoma is -63.8% (active); in the experiment with EKVX NSCLC, -35.4% (active); with SN12C renal, -81% (active); in the experiment with UO-31 renal, -93.9% (active); in the experiment on TK-10 renal it was -76.8% (active); with ACHN renal, -79.6% (active). The growth was -82% (active) in the experiment with A498 renal, -16.6% (active) with CCRF-CEM leukemia, -49.8% (active) in the experiment with MOLT-4 leukemia and -49.4% (active) in the experiment with SR leukemia.

For `C=C1C(=O)O[C@H]2[C@H]1CC/C(COC(=O)CCCCCCCCC(=O)OC/C1=C/CC[C@@]3(C)O[C@H]3[C@H]3OC(=O)C(=C)[C@@H]3CC1)=C\CC[C@@]1(C)O[C@@H]21`, the growth in the experiment on SK-MEL-2 melanoma is 22%; in the experiment with EKVX NSCLC it was 8.84% (active); with SN12C renal it was -1.39% (active); in the experiment with UO-31 renal it was -75.2% (active); in the experiment on TK-10 renal it was 0.838% (active); in the experiment with ACHN renal it was -23.2% (active). The growth in the experiment on A498 renal is 96.8%; with CCRF-CEM leukemia, 2.5% (active); in the experiment on MOLT-4 leukemia, 3.83% (active); in the experiment with SR leukemia, -2.09% (active).
